Reference: the antibiotic and cytotoxicity screens of Wong et al. (2023)
Screen size: about 39,000 compounds; about 3,300 (8.5%) were called active. The full list was thinned out, with actives kept by preference.

Each compound was assayed on HepG2 (assay: cytotoxicity call (relative viability < 0.9)). Settings: 10 µM.
With `C[N+](C)(C)CCCCNC(=O)[C@H]1C[C@H]2C(=O)N[C@@H](CCCC[N+](C)(C)C)C(=O)N2[C@H]1c1ccc(O)cc1` the cytotoxicity call was “inactive”. For `CN(C)c1ccc(C(=C2C=CC(=[N+](C)C)C=C2)c2ccc(N(C)C)cc2)cc1.[Cl-]`, the cytotoxicity call was “active”. `C[C@H]1CN([C@@H](C)CO)C(=O)CCCn2nncc2CO[C@@H]1CN(C)C(=O)Nc1ccccc1C(F)(F)F` was tested, and the cytotoxicity call was “inactive”. For `C[C@H]1CN([C@@H](C)CO)S(=O)(=O)c2ccc(C#Cc3cccc(F)c3)cc2O[C@H]1CN(C)CC1CC1`, the cytotoxicity call was “inactive”. For `O=C(C[C@@H]1C[C@H]2c3cc(NS(=O)(=O)c4ccc(F)cc4)ccc3O[C@H]2[C@@H](CO)O1)NCc1ccccc1F`, the cytotoxicity call was “inactive”. For `C[C@@H]1CN([C@H](C)CO)C(=O)Cc2cc(NC(=O)Nc3ccc(C(F)(F)F)cc3)ccc2O[C@@H]1CN(C)C(=O)NC1CCCCC1`, the cytotoxicity call was “active”. `C[C@H]1CN([C@@H](C)CO)C(=O)c2cccc(NS(C)(=O)=O)c2O[C@@H]1CN(C)C(=O)Nc1ccccc1` was tested, and the cytotoxicity call was “inactive”. For `NCc1ccccc1-c1ccco1`, the cytotoxicity call was “inactive”. For `C=CCn1c(N2CCN(c3ccc(OC)cc3)CC2)nc2c1c(=O)n(C)c(=O)n2C`, the cytotoxicity call was “inactive”. With `Clc1ccc2ncccc2c1` the cytotoxicity call was “inactive”. `N=C(N)Nc1nc(=O)c2ccccc2s1` was tested, and the cytotoxicity call was “inactive”. For `C[C@H]1CN([C@@H](C)CO)S(=O)(=O)c2ccc(C#CCN(C)C)cc2O[C@H]1CN(C)C(=O)CN(C)C`, the cytotoxicity call was “inactive”. For `Clc1ccc(CSc2nc3ccccc3s2)cc1`, the cytotoxicity call was “inactive”. `C[C@@H]1CN([C@@H](C)CO)C(=O)Cc2cc(NC(=O)Nc3ccc(F)cc3)ccc2O[C@@H]1CN(C)CC1CCCCC1` was tested, and the cytotoxicity call was “active”. For `O=C1N[C@@H](Cc2c[nH]c3ccccc23)COC(=O)[C@H](Cc2ccc(F)cc2)CCC=CC[C@H]1CC(=O)N(CCO)Cc1ccccc1`, the cytotoxicity call was “inactive”. For `Cc1noc(C)c1NC(=O)Nc1ccc2c(c1)C(=O)N([C@@H](C)CO)C[C@H](C)[C@@H](CN(C)S(=O)(=O)c1cccs1)OCCCC[C@H](C)O2`, the cytotoxicity call was “inactive”. With `CCS(=O)(=O)N1CC[C@]2(CC1)CN([C@H](CO)c1c2c2ccc(cc2n1C)OC)C(=O)Nc1c(noc1C)C` the cytotoxicity call was “inactive”. With `C[C@@H]1CN([C@@H](C)CO)C(=O)c2cccc(NC(=O)C3CC3)c2O[C@@H]1CN(C)S(=O)(=O)c1cccs1` the cytotoxicity call was “inactive”. For `CCOC(=O)[C@H](Cc1c[nH]c2ccccc12)NC(=O)Cn1cc(C(=O)NO)nn1`, the cytotoxicity call was “inactive”. `CCn1cc(C(=O)O)c(=O)c2ccc(C)nc21` was tested, and the cytotoxicity call was “inactive”. For `CCc1ccc(NC(=N)N=C(N)N)cc1`, the cytotoxicity call was “inactive”. In the case of `C[C@@H]1CN([C@H](C)CO)S(=O)(=O)c2ccc(C#CC3(O)CCCC3)cc2O[C@H]1CN(C)C(=O)Nc1ccccc1`, the cytotoxicity call is reported as “inactive”. With `Cc1ccc(S(=O)(=O)Nc2ccc3c(c2)CC(=O)N([C@@H](C)CO)C[C@@H](C)[C@@H](CN(C)S(=O)(=O)c2cn(C)cn2)O3)cc1` the cytotoxicity call was “inactive”. `C[C@H](CO)N1C[C@H](C)[C@H](CN(C)Cc2ccc(-c3ccccc3)cc2)Oc2ccc(NC(=O)Cc3ccccc3)cc2CC1=O` was tested, and the cytotoxicity call was “inactive”. For `CC(=O)N[C@@H]1[C@@H](O)[C@H](O)[C@@H](CO)O[C@H]1O`, the cytotoxicity call was “inactive”. With `Cc1noc(C)c1NC(=O)Nc1ccc2c(c1)C(=O)N([C@H](C)CO)C[C@H](C)[C@@H](CN(C)S(C)(=O)=O)O2` the cytotoxicity call was “inactive”. In the case of `CC(=O)N[C@@H](CCC(=O)O)C(=O)O`, the cytotoxicity call is reported as “inactive”. In the case of `Cc1noc(C)c1NC(=O)Nc1ccc2c(c1)CC(=O)N([C@@H](C)CO)C[C@@H](C)[C@H](CN(C)C(=O)Nc1ccc(C(F)(F)F)cc1)O2`, the cytotoxicity call is reported as “inactive”. With `Cc1ccc(S(=O)(=O)Nc2cccc3c2O[C@H](CN(C)Cc2ccc(-c4ccccc4)cc2)[C@H](C)CN([C@H](C)CO)C3=O)cc1` the cytotoxicity call was “active”. For `C[C@H](CO)N1C[C@H](C)[C@@H](CN(C)C(=O)C2CC2)OCc2cnnn2CCCC1=O`, the cytotoxicity call was “inactive”. With `Cc1noc(C)c1NC(=O)Nc1ccc2c(c1)C(=O)N([C@H](C)CO)C[C@H](C)[C@@H](CN(C)Cc1ccc(Cl)c(Cl)c1)OCCCC[C@H](C)O2` the cytotoxicity call was “inactive”. `CN1CCN(C(=O)[C@@H]2[C@@H](C(=O)O)[C@H]3CC[C@H]2O3)CC1` was tested, and the cytotoxicity call was “inactive”. `Cc1noc(C)c1S(=O)(=O)N(C)C[C@H]1OCCCC[C@H](C)Oc2ccc(N(C)C)cc2C(=O)N([C@H](C)CO)C[C@@H]1C` was tested, and the cytotoxicity call was “inactive”. With `CC(C)NC(=O)Nc1cccc2c1O[C@H](CN(C)S(=O)(=O)c1ccc(Cl)cc1)[C@H](C)CN([C@@H](C)CO)C2=O` the cytotoxicity call was “inactive”. `CC(=O)OCCc1nc(C(=O)NCc2ccc3c(c2)OCO3)cc2c1[C@@H](CCO)N([S@](=O)C(C)(C)C)C2` was tested, and the cytotoxicity call was “inactive”. In the case of `COCC(=O)Nc1ccc2c(c1)OC[C@@H](C)N(Cc1ccccc1F)C[C@@H](C)[C@H](OC)CN(C)C2=O`, the cytotoxicity call is reported as “inactive”. `CC1CCC(NC(=O)N(CCCl)[NH2+][O-])CC1` (stereo not drawn) was tested, and the cytotoxicity call was “inactive”. In the case of `C[C@H]1CN([C@@H](C)CO)C(=O)c2cccc(NC(=O)CCCCCC(=O)Nc3ccccc3N)c2O[C@@H]1CN(C)CC1CCCCC1`, the cytotoxicity call is reported as “active”. `C[C@@H]1CCCCO[C@@H](CN(C)C(=O)c2ccncc2)[C@H](C)CN([C@H](C)CO)C(=O)c2cc(NS(=O)(=O)c3ccc(Cl)cc3)ccc2O1` was tested, and the cytotoxicity call was “inactive”. `Cc1ccc2sc(N(CCCN(C)C)C(=O)c3ccc(S(=O)(=O)N(C)Cc4ccccc4)cc3)nc2c1C` was tested, and the cytotoxicity call was “active”. `C[C@H]1CCCCO[C@H](CN(C)Cc2ccc(C(=O)O)cc2)[C@@H](C)CN([C@@H](C)CO)C(=O)c2cc(NS(=O)(=O)c3ccc(F)cc3)ccc2O1` was tested, and the cytotoxicity call was “inactive”. With `COc1ccc(cc1)CN1CC[C@]2(CC1)CN([C@@H](CO)c1[nH]c3cc(ccc3c12)OC)C(=O)Nc1ccc(cc1)F` the cytotoxicity call was “active”. `C[C@@H]1CN([C@H](C)CO)S(=O)(=O)c2ccc(C3=CCCC3)cc2O[C@H]1CN(C)C(=O)C1CCOCC1` was tested, and the cytotoxicity call was “inactive”. For `O=c1[nH]ncn1-c1ccccc1`, the cytotoxicity call was “inactive”. For `Cn1cnc(S(=O)(=O)N[C@@H]2C=C[C@H](CC(=O)NCC3CC3)O[C@H]2CO)c1`, the cytotoxicity call was “inactive”. `Cc1noc(C)c1NC(=O)Nc1ccc2c(c1)CC(=O)N([C@H](C)CO)C[C@@H](C)[C@H](CN(C)Cc1ccc(C(F)(F)F)cc1)O2` was tested, and the cytotoxicity call was “inactive”. For `C[C@H](CO)N1C[C@H](C)[C@@H](CN(C)S(=O)(=O)c2cccc(F)c2)Oc2ncc(C#CC3(O)CCCC3)cc2C1=O`, the cytotoxicity call was “inactive”. `C[C@@H]1CCCCO[C@H](CN(C)Cc2ccccc2)[C@H](C)CN([C@@H](C)CO)C(=O)c2cc(NC(=O)c3ccncc3)ccc2O1` was tested, and the cytotoxicity call was “inactive”. `Cc1ccc(S(=O)(=O)Nc2ccc3c(c2)C(=O)N([C@H](C)CO)C[C@@H](C)[C@H](CN(C)Cc2ccccc2)OCCCC[C@H](C)O3)cc1` was tested, and the cytotoxicity call was “active”. For `C[C@@H]1CCCCO[C@@H](CN(C)S(=O)(=O)c2cccs2)[C@H](C)CN([C@H](C)CO)C(=O)c2cc(NS(=O)(=O)c3ccc(Cl)cc3)ccc2O1`, the cytotoxicity call was “active”. `COc1ccc(CN(C)C[C@H]2OCCCC[C@H](C)Oc3ccc(NS(=O)(=O)c4ccc(F)cc4)cc3C(=O)N([C@@H](C)CO)C[C@@H]2C)cc1` was tested, and the cytotoxicity call was “inactive”. In the case of `C[C@H]1CN([C@@H](C)CO)C(=O)Cc2cc(NC(=O)C3CCCCC3)ccc2O[C@@H]1CN(C)Cc1ccc(-c2ccccc2)cc1`, the cytotoxicity call is reported as “inactive”. `O=C(O)CCc1nc2ccccc2[nH]1` was tested, and the cytotoxicity call was “inactive”. `O=C(Nc1nccs1)[C@H]1[C@H](CO)[C@H]2Cn3c(cccc3=O)[C@@H]1N2C(=O)C1CC1` was tested, and the cytotoxicity call was “inactive”. With `Cc1noc(C)c1S(=O)(=O)N(C)C[C@@H]1OCCCC[C@@H](C)Oc2ccc(N(C)C)cc2C(=O)N([C@H](C)CO)C[C@H]1C` the cytotoxicity call was “inactive”. In the case of `C[C@@H]1CCCCO[C@H](CN(C)S(=O)(=O)c2cccs2)[C@@H](C)CN([C@@H](C)CO)C(=O)c2cc(NC(=O)Nc3ccc(F)cc3)ccc2O1`, the cytotoxicity call is reported as “inactive”. For `C[C@@H]1CCCCO[C@H](CN(C)C(=O)Nc2ccc(F)cc2)[C@H](C)CN([C@@H](C)CO)C(=O)c2cc(NC(=O)c3ccccc3)ccc2O1`, the cytotoxicity call was “inactive”. For `Cc1ccc(S(=O)(=O)Nc2ccc3c(c2)C(=O)N([C@H](C)CO)C[C@@H](C)[C@@H](CN(C)CC2CCCCC2)OCCCC[C@@H](C)O3)cc1`, the cytotoxicity call was “active”. `C[C@@H]1CCCCO[C@@H](CN(C)C(=O)CCCN(C)C)[C@@H](C)CN([C@H](C)CO)C(=O)c2cc(N(C)C)ccc2O1` was tested, and the cytotoxicity call was “inactive”. `C[C@H](CO)N1C[C@H](C)[C@@H](CN(C)Cc2ccc(C(F)(F)F)cc2)Oc2c(NC(=O)Nc3ccc(F)cc3)cccc2C1=O` was tested, and the cytotoxicity call was “active”. In the case of `C[C@@H]1CN([C@@H](C)CO)C(=O)c2cc(NC(=O)Nc3ccccc3)ccc2O[C@@H](C)C/C=C/CO[C@H]1CN(C)S(=O)(=O)c1ccc(F)cc1`, the cytotoxicity call is reported as “active”. With `C[C@@H]1CCCCO[C@H](CN(C)S(=O)(=O)c2cn(C)cn2)[C@@H](C)CN([C@@H](C)CO)C(=O)c2cc(NS(=O)(=O)c3cccs3)ccc2O1` the cytotoxicity call was “inactive”. With `COc1cccc(NC(=O)N(C)C[C@@H]2Oc3cc(C#Cc4ccncc4)ccc3S(=O)(=O)N([C@@H](C)CO)C[C@@H]2C)c1` the cytotoxicity call was “active”. With `COC(=O)[C@@H](NC(=O)Cn1cc(C(=O)NO)nn1)c1ccccc1` the cytotoxicity call was “active”. `C=CCOC(=O)[C@H]1[C@@H]2C(=O)O[C@@H](c3ccccc3)[C@@H](c3ccccc3)N2[C@@H](c2ccc(OCCOC(=O)[C@H]3C[C@H]4C(=O)N5CCC[C@H]5C(=O)N4[C@H]3c3ccc(O)cc3)cc2)[C@]12C(=O)Nc1ccc(I)cc12` was tested, and the cytotoxicity call was “inactive”. `O=C(C[C@H]1C=C[C@H](NC(=O)Cc2ccccn2)[C@@H](CO)O1)NCCCN1CCOCC1` was tested, and the cytotoxicity call was “inactive”. In the case of `COc1cc2c(cc1OC)CN(C(=O)[C@H]1[C@@H]3C(=O)O[C@@H](c4ccccc4)[C@@H](c4ccccc4)N3[C@@H](c3ccccc3OCCO)[C@]13C(=O)Nc1ccc(C#CC4(O)CCCCCC4)cc13)CC2`, the cytotoxicity call is reported as “inactive”. For `C[C@@H]1CCCCO[C@@H](CN(C)Cc2ccc(C(F)(F)F)cc2)[C@H](C)CN([C@@H](C)CO)C(=O)c2cc(NC(=O)CCC(F)(F)F)ccc2O1`, the cytotoxicity call was “active”.
